Reference: PubChem BioAssay AID1839 (Johns Hopkins Ion Channel Center, 2009)
Among all 2,400 compounds or so, about 220 (9.2%) were called active. Many of the other results were omitted from the sample, so actives are more common in it than they were. A number with no mark means an inactive call.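 How the source made its calls: active means signal change above the mean of dofetilide-free buffer controls plus 3 SD, so a positive margin; inactive means the rest.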

Test: thallium signal changes without hERG – cell-based, CHO-K1 parental line, FluxOR thallium flux, counter-screen for hERG block protection project, confirmation (AID 1839);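 further: compounds applied alone with no dofetilide to cells lacking hERG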
Details: CHO-K1 parental cells, FluxOR thallium flux fluorescence; at 10 µM

Compound | signal change vs control minus 3*SD hit threshold (margin above threshold, higher = more increase)
O=C(NC(=S)Nc1ccccc1N1CCCC1)c1ccco1 | -20.8%
O=C(NC(=S)Nc1nc2c(s1)CSc1ccccc1-2)c1ccccc1 | -20.9%
O=C(NC(=S)Nc1ccccc1F)c1ccc(Br)o1 | 23% (active)
O=C1C2C3C=CC(C4CC34)C2C(=O)N1/N=C/c1ccc(-c2ccc(F)cc2[N+](=O)[O-])o1 (stereo unspecified) | -30.5%
O=C(NC(=S)Nc1ccccc1N1CCCCC1)c1cccs1 | -17.4%
Cc1cc(=O)[nH]c(=S)n1-c1ccccc1 | -38.5%
COc1ccccc1N=Nc1ccc(O)c2ncccc12 | -39%
O=C(Nc1cccc(N=Cc2cc(Cl)cc(Br)c2O)c1)c1ccco1 | -5.5%
COc1ccc(-c2csc(NC(=S)NC(=O)c3ccco3)n2)cc1 | -14%
COc1ccc(C(=O)CC(=O)C(=O)Nc2ccc(C)c(Cl)c2)cc1 | -23%
Cc1cc(NC(=O)/C(C#N)=C/c2ccco2)n(-c2ccccc2)n1 | -40.7%
COCCCn1c(=S)[nH]c2sc3c(c2c1=O)CCCC3 | 2.5% (active)
CC1Cc2cc(S(=O)(=O)NCc3ccccc3)ccc2N1C(=O)C1CCC1 (stereo unspecified) | -33.7%
COc1ccc(C)cc1NC(=O)Nc1ccc(C(=O)N2CCCC2)cc1 | -20.5%
Cc1cc2c(cc(C(=O)OC(C(=O)NCc3ccco3)C(C)C)n2C)o1 (stereo unspecified) | -12.7%
COc1ccc2nc(NC(=S)NC(=O)c3ccco3)sc2c1 | 0.7% (active)
Cc1onc(-c2ccccc2)c1C(=O)NC(=S)Nc1sc2c(c1C#N)CCC(C)C2 (stereo unspecified) | -18.7%
CC(C)n1c(=S)[nH]c2scc(-c3cccs3)c2c1=O | 28.9% (active)
O=S(=O)(NC(=S)NC1CCCCC1)c1ccc(Cl)cc1 | -16.4%
O=C(NC(=S)NCc1ccccc1)c1cccs1 | -11.1%
Oc1c(Cl)cc(CN2CCCCC2)c2cccnc12 | -25.2%
N=C1C(=O)OCC1c1cc(Cl)ccc1NC(=O)Nc1ccccc1 (stereo unspecified) | -31.4%
CC12CCC(C/C1=N\N=C1\NC(=O)/C(=C\c3ccc(Cl)cc3)S1)C2(C)C (stereo unspecified) | -20.2%
CC(=O)OCC1O[C@@H](O[C@@H]2C[C@H]3C(C)(C)[C@H](OC(C)=O)CC[C@]3(C)[C@H]3CC[C@]45C[C@]4(CC[C@H]5[C@@H](C)C[C@@H](O)[C@H](O)C(C)(C)O)[C@@]32C)[C@H](O)[C@@H](O)[C@@H]1O (stereo partly specified) | -4.8%
O=C(NC(=S)Nc1nc(-c2ccccc2)cs1)c1cncc(Br)c1 | -17.9%
COc1ccc(-c2csc(NC(=S)NC(=O)c3ccco3)n2)cc1Br | -15.8%

Compound | signal change vs control minus 3*SD hit threshold (margin above threshold, higher = more increase)
Oc1c(Cl)cc(Cl)cc1/C=N/c1ncn[nH]1 | -9.1%
Cc1ccc(-c2csc3nc[nH]c(=S)c23)cc1C | -21.7%
O=C1NC(=O)C2(COC(c3cccc([N+](=O)[O-])c3)OC2)S1 (stereo unspecified) | -28.4%
O=C(O)c1ccc(S(=O)(=O)/N=C2\C=C(Nc3ccccc3F)C(=O)c3ccccc32)cc1 | -14.9%
Cc1ccc(Nc2cc(C)nn2-c2nc(C)cc(=O)[nH]2)cc1 | 15.1% (active)
Cc1cccc(C(=O)NC(=S)NNC(=O)c2ccc(Cl)cc2)c1 | -44.5%
CCC1=NN(C(=O)c2ccc(Cl)cc2)C(O)(c2ccc(C)cc2)C1 (stereo unspecified) | -25.9%
CCOC(=O)N1CCN(C(=O)COC(=O)c2cc(Cl)c(O)c(Cl)c2)CC1 | -24.7%
O=C(Nc1ccccc1)OCCCCCOC(=O)Nc1ccccc1 | -25.4%
COCCn1c(=S)[nH]c2sc3c(c2c1=O)CCCC3 | -5.6%
O=c1c2cc(Br)ccc2nc(-c2cccc(C(F)(F)F)c2)n1O | 69.7% (active)
CCOC(=O)N1CCN(C(=O)c2ccc(Cl)c(S(=O)(=O)Nc3ccccc3)c2)CC1 | -11.6%
O=c1c2cc(Br)ccc2nc(-c2cccc(Cl)c2)n1O | 45.7% (active)
NC(=O)C1CCN(C(=O)CCC(=O)c2ccc(F)cc2)CC1 | -28.7%
CCc1nnc(NC(=O)CSc2nc(-c3ccccc3)cc(-c3ccc(OC)cc3)c2C#N)s1 | -33.2%
O=[N+]([O-])c1ccc(Nc2ccc(Cl)cc2)nc1 | -22%
CCCCOC(=S)NC(=O)c1sc2ccccc2c1Cl | 24.5% (active)
CC(=O)Nc1ccc(NC(=O)CSc2ncc(C(=O)Nc3ccc(Cl)cc3)c(=O)n2C)cc1 | -22.1%
O=c1c2[nH]c3ccccc3c2nc2n1CCCS2 | -3.7%
COc1ccc(N(C(=O)c2ccco2)S(=O)(=O)c2cccs2)cc1 | -26.1%
O=C(NC(=S)Nc1ccccc1)c1ccc(Br)o1 | -17.9%
CCNC(=S)N/N=C1\C(=O)c2cccc3cccc1c23 | -16.8%
CCOC(=O)/C(C)=N/NC(=O)c1cccc([N+](=O)[O-])c1 | -14.2%
CCc1cccc(C)c1NC(=O)C1=C(C(=O)O)CCCC1 | -33.6%
COc1ccc(NC(=O)C(=O)NNC(=O)C(C)Oc2ccc(Cl)cc2Cl)cc1 (stereo unspecified) | -10.9%
CCOC(=O)c1sc2nc(C)[nH]c(=S)c2c1C | -9.2%

Compound | signal change vs control minus 3*SD hit threshold (margin above threshold, higher = more increase)
Cc1ccccc1Cn1nc(C)c(NC(=O)c2ccccc2)c1C | 11.5% (active)
Oc1c(Cl)cc(Cl)cc1Sc1cc(Cl)cc(Cl)c1O | 53.5% (active)
O=C(NN=C1c2ccccc2-c2ccccc21)c1ccccc1 | -27.5%
C/C(=N/NC(=O)c1cc2ccccc2cc1O)c1ccco1 | 3.4% (active)
O=C(NC(=S)N1CCCc2ccccc21)c1ccc([N+](=O)[O-])cc1 | -14.7%
O=S(=O)(Nc1nc(-c2sccc2Cl)cs1)c1cc(Cl)ccc1Cl | 15.7% (active)
Cc1ccc(C(=O)N/N=C(/CC(=O)c2cccs2)C(F)(F)F)cc1 | -22.1%
CCOc1ccc(NC(=S)NC(=O)c2ccco2)cc1 | -15.7%
Cc1cc(=O)oc2cc(OC(C(=O)O)c3ccccc3)ccc12 (stereo unspecified) | -33.7%
CC1=NN(C(=O)c2ccccc2Br)C(O)(c2ccc(Cl)cc2)C1 (stereo unspecified) | -36.1%
Cc1c(C#N)c(O)[nH]c(=O)c1N=Nc1ccc(Br)cc1C(=O)O | -28.4%
Cc1ccccc1OC(=O)n1c(=S)oc2cc(Cl)ccc21 | -25.4%
O=C(NC(=S)Nc1nc2ccc(F)cc2s1)c1ccco1 | 47% (active)
S=c1[nH]c2ccc(Cl)cc2s1 | 36.9% (active)
Cc1sc2ncnc(SCC(=O)NC(=O)c3cccn3C)c2c1C | -30.1%
COCCn1c(=S)[nH]c2sc3c(c2c1=O)CCC(C)C3 (stereo unspecified) | 18.3% (active)
Cc1cccc(-n2c(=S)[nH]c3sc4c(c3c2=O)CCc2ccccc2-4)c1 | -27.1%
O=C(Nc1nc(=S)ss1)c1ccc(Cl)cc1Cl | 56.5% (active)
CNC(=S)Nc1sc2c(c1C(=O)OC)CCC2 | -15.1%
O=C(Nc1nc(-c2ccccc2)c(-c2ccccc2)o1)c1ccc(F)cc1 | -18.6%
COc1cccc(N=Nc2ccc(O)c3ncccc23)c1 | -23.6%
C=CCNC(=O)c1onc(CSc2ccc(OC)cc2)c1C(=O)O | -35.4%
CCOC(=O)C1=C(c2ccccc2)NC(=O)NC1c1ccc(O)c(Cl)c1 (stereo unspecified) | -23.2%
COc1ccc(NC(=S)NC(NC(=O)c2cccc3ccccc23)C(Cl)(Cl)Cl)c([N+](=O)[O-])c1 (stereo unspecified) | -33.1%
CC(NC(=O)NC1CCCCC1)c1ccccc1 (stereo unspecified) | -8.9%
Oc1c(Cl)cc(Cl)cc1/C=N/c1nccs1 | -6.3%

Compound | signal change vs control minus 3*SD hit threshold (margin above threshold, higher = more increase)
Cc1cccc(NC(=S)c2nc3ccccc3s2)c1 | -28.6%
Oc1ccc(N=Nc2ccccc2-c2nn[nH]n2)c(O)c1 | -14.2%
Cc1ccc(Cn2c(=S)[nH]c3ccccc3c2=O)cc1 | -14.9%
CCCOc1ccc(CN(CCC#N)C(=S)NC(=O)c2ccccc2)cc1 | -20.4%
COC(=O)c1sc(NC(=S)NC(=O)c2ccccc2C)nc1C | -2.6%
Fc1cccc2sc(Nc3nc4c(F)cccc4s3)nc12 | -6.3%
COc1ccc(-n2c(SCc3ccccn3)nc3c(c2=O)SCC3)cc1OC | -16.3%
CCCCOC(=O)c1ccc(NC(=S)NC(=O)c2c(Cl)cnn2C)cc1 | -18.6%
CC(C)c1ccc(OCC(=O)NN2C(=O)c3ccccc3C2=O)c(Br)c1 | -24%
CCOC(=O)N/N=C\c1ccc(-c2cc(Cl)ccc2Cl)o1 | -32%
CCC1(C)Cc2c(sc3[nH]c(=S)n(Cc4ccccc4)c(=O)c23)CO1 (stereo unspecified) | 10.6% (active)
Cn1c(=O)c2c(nc(Cl)n2CC(=O)N2CCCCC2)n(C)c1=O | -27.9%
CCOC(=O)c1sc(NN=C(C(=O)OC)C(=O)OC)c(C(=O)OCC)c1C | -7.4%
COC(=O)Nc1c(-c2ccccc2)nc2ccccn12 | -32.5%
COC(=O)C1=NN(C(=O)c2ccc(C)cc2)C(O)(c2ccc(Cl)cc2)C1 (stereo unspecified) | 46.4% (active)
CC/C(=N\NC(=O)c1nnn(-c2nonc2N)c1-c1cccs1)c1ccccc1 | -25.4%
C=CCn1c(=S)[nH]c2nc3c(cc2c1=O)CCCC3 | -15.7%
COc1ccccc1C(=O)NC(=S)NNC(=O)c1sc2ccccc2c1Cl | 23.2% (active)
CCCCCCC12CCC(C(=O)O)(CC1)CC2 | -8.9%
O=C1NC(=S)S/C1=C\c1ccc2ccccc2c1 | 30.2% (active)
Cc1nn(-c2cccc(C(F)(F)F)c2)c(Cl)c1/C=N/Nc1cccc(C(=O)O)c1 | -28.4%
CCOC(=O)C1C(c2ccccc2)C(C(=O)OCC)C1c1ccccc1 (stereo unspecified) | -27.3%
Cc1cc(C)cc(-n2ncc3c2CCCC3NC(=O)c2csnn2)c1 (stereo unspecified) | -40.3%
